# Test results reported in ChEMBL document CHEMBL3988442, “University of Dundee, Small-Polar-MMV Screening Library” (2021).
# The whole screen tested about 48,000 compounds, of which about 13,000 (27%) showed an effect of 50% or more. Some of the results follow.
# Test system: Wolbachia pipientis
# Assay: Anti-Wolbachia Cell-Based Screen
# Assay type: functional
# Design: scale not given: in the data most compounds retested in dose-response had high values
# Conditions: 5 µM
row,Structure (SMILES),Percent Effect
1,c1cnc(-c2nc(CN3CCOC(Cn4cncn4)C3)cs2)nc1 (stereo not given),0%
2,CC(C)n1c(=O)c2ccccc2n(CCN(C)C)c1=O.Cl,91.55%
3,NC(=O)CSCC(=O)N1CCc2cc(Cl)cc(Cl)c2C1,-10.26%
4,CC(C)(C)c1cc(C(=O)NCCn2nc3ccccn3c2=O)[nH]n1,15.5%
5,Cn1ncc2c1C(COCC1CC1)CN(c1ncc(F)cn1)C2 (stereo not given),102.8%
6,COc1ccc(Cl)cc1NCC(=O)N(Cc1cccnc1)C1CC1,0.4709%
7,CCOc1cncc(N2CCCC2c2nnc3n2CCCCC3)n1 (stereo not given),129.6%
8,N#Cc1cc(Br)ccc1NC1CCN(CC(N)=O)CC1,-6.071%
9,COc1c(C)cnc(CN2CCCCC2CCN2CCOCC2)c1C (stereo not given),0.5923%
10,CN1CCCC(N(C)C(=O)c2ccc(NC(=O)c3ccc[nH]3)cc2)C1 (stereo not given),-8.212%
11,CS(=O)(=O)NC[C@]12COC[C@H]1CN(C(=O)CCc1ccccc1)C2,-0.4913%
12,CC(Oc1ccccc1C(F)(F)F)C(=O)NS(=O)(=O)C(C)C (stereo not given),-1.095%
13,CC(=O)Nc1ccc(CN2CCc3[nH]cnc3C2c2ccc(C)o2)cc1 (stereo not given),-0.8872%
14,COC1CCN(CCNC(=O)NCC(C)c2cccc(C)c2)CC1 (stereo not given),5.114%
15,COc1ccc2c(C)nc(N3CCN([C@H]4CCCC[C@@H]4O)CC3)nc2c1,-5.01%
16,Cc1ccc2c(n1)N(CCn1cccn1)CCN(C(=O)NC1CC1)C2.O=C(O)C(F)(F)F,12.45%
17,Cc1nc(C)n(CC(C)C(=O)N2CCC(CN3CCOCC3)CC2)n1 (stereo not given),-24.3%
18,Cc1cc(C2CCCN2CC(=O)N(CCC#N)c2ccccc2F)on1 (stereo not given),6%
19,Cc1cccc(C(=O)NC(CN2CCCC2=O)c2ccccc2)n1 (stereo not given),-6.295%
20,Cc1ccoc1C(=O)NC1CCN(Cc2csc3c(F)cccc23)CC1,2.463%
21,O=C(CCc1ccc(Br)cc1)NCc1nnc[nH]1,-10.7%
22,CC(=O)N1CCOC(c2c(C(=O)NC(C)(C)C)sc3ccccc23)C1 (stereo not given),161.4%

row,Structure (SMILES),Percent Effect
1,CC(C)(N)C(=O)N1CCC(c2nccnc2Oc2cccc(F)c2)CC1,92.95%
2,CS(=O)(=O)CC1CCCN(c2ncnc3c2Cc2ccccc2OC3)C1 (stereo not given),8.787%
3,Cc1nc(N2CCC(C(O)c3nccn3C)CC2)c2cccnc2n1 (stereo not given),-5.3%
4,Cc1nn(C)c(C)c1CC(C)NC(=O)NCc1ccn(C(C)C)n1 (stereo not given),14.28%
5,COc1ccccc1C1(C(=O)NCCN2CCOCC2)CCOCC1,3.862%
6,CN(C)Cc1cc(C2CCCCN2S(=O)(=O)Cc2ccccc2)nn1C.Cl (stereo not given),133.2%
7,COCc1cc(NCc2cc(F)ccc2F)n2nccc2n1,7.154%
8,Cc1cnn(C2CCCN(C(=O)CCCn3ccnc3C)C2)c1 (stereo not given),111.3%
9,Cc1nnc([C@H]2C[C@H]3CN(C(=O)Cc4ccc(F)cc4)CC[C@@H]3O2)o1,-15.1%
10,CCC(CO)N(Cc1ccco1)C(=O)c1ccc(F)cc1Cl (stereo not given),-20.92%
11,COc1ccc(C(=O)NC2CC2)c(OC)c1,17.15%
12,CCn1ccnc1CN1CCN(c2ncnc3ccsc23)CC1,18.95%
13,Cc1ccc2c(c1)OC(C)(C)CC2NC(=O)C1CCN(S(C)(=O)=O)CC1 (stereo not given),-7.671%
14,CSC(C)(C)CNC(=O)NC1CCSCC1,-7.35%
15,Cc1nccnc1CCC1COCCN1C(=O)CCc1c(C)noc1C (stereo not given),121.1%
16,COc1ccc(CNC(=O)N2CCN(C)[C@@H]3CS(=O)(=O)C[C@@H]32)cc1,5.272%
17,Cc1nc(-c2nnc[nH]2)sc1C(=O)N(Cc1cccnc1)C1CC1,1.946%
18,OC(CNc1ccc(Cl)cn1)CN1CCOCC1 (stereo not given),-5.222%
19,COc1cc(F)cc(CNC(=O)Nc2ccn(CC(F)F)n2)c1,-8.907%
20,c1cncc(OCCNC2Cc3ccccc3C2)c1,2.244%
21,NC(=O)CC1c2cccnc2C(=O)N1Cc1ccccc1 (stereo not given),97.87%
22,CC(C)CC(CNC(=O)c1cccnc1Oc1cccnc1)N(C)C (stereo not given),-29.76%

row,Structure (SMILES),Percent Effect
1,CNCc1cn(C2CCN(C(=O)NCc3ccco3)CC2)nn1,17.43%
2,Cc1ccsc1C(=O)N1CCCn2nnc(Cn3cccn3)c2C1,-8.648%
3,O=C(NC1CCCC1)O[C@H]1COCCN(c2nc3ccccc3o2)C1,-4.12%
4,CCN(Cc1ccncc1)C(=O)c1cn(CC2CCCNC2)nn1 (stereo not given),-3.068%
5,O=C(NCC1CCCN(C(=O)NCCc2ccccc2)C1)c1ccco1 (stereo not given),-12.18%
6,OCC1(O)CCCN(Cc2ccccc2OCCc2ccccc2)CC1 (stereo not given),13.11%
7,CCOC(=O)CNC(=O)N1CCOC(Cc2ccc(OC)cc2)C1 (stereo not given),-5.818%
8,CC(CNC(=O)c1cccnc1Oc1cccnc1)N(C)C (stereo not given),-15.37%
9,COCC(=O)N1CCN(CC2CC2)c2ncccc2C1,17.09%
10,O=c1c(CN2CCOCC2)coc(O)c1CN1CCOCC1,110.9%
11,CCN1CCCC12CCN(C(=O)c1nccn1C)CC2.O=C(O)C(F)(F)F,-7.491%
12,Cc1cc(C)nc(N2CC[C@@]3(O)CCN(S(=O)(=O)N(C)C)C[C@H]3C2)n1,-0.4533%
13,CC(Cc1ccco1)NC(=O)Nc1ccc(N2CCOCC2)nc1 (stereo not given),-10%
14,COc1ccc(CN2C[C@@H](CN(C)C)[C@@H](CO)C2)cc1CN1CCCC1,7.819%
15,COC1CCCN(C(=O)NCC(F)F)C1 (stereo not given),-0.267%
16,Cc1ncc(CN2CCCC(O)(c3ccc(F)cc3)CC2)n1C.O=C(O)CC(O)(CC(=O)O)C(=O)O (stereo not given),96.51%
17,Cc1ncc(C(=O)NCCNC(=O)c2ccccc2)s1,117.1%
18,COCC(=O)N[C@H](C)c1onc(-c2ccc(OC)cc2)c1C(=O)O,9.623%
19,Nc1nc(C2CCN(C(=O)c3cnccn3)CC2)cs1,113.4%
20,Cc1ccc(CN2C[C@H](OCC3CCOCC3)[C@H]3COC[C@H]32)o1.O=C(O)C(F)(F)F,113.3%
21,Cc1cnc(C(=O)N2CCC3(CCCN(c4nncs4)C3)C2)cn1 (stereo not given),-22.67%
